# Laboratory results from PubChem BioAssay AID493200 (National Center for Advancing Translational Sciences (NCATS), 2011).
# Records with an inconclusive call do not appear. Entries that show only a call come without a potency. Calls of active or inactive are those of the source. Calls follow the shape of the dose curve; as a rule, active = well fitted activation curve with a large enough effect; inconclusive = small, poorly fitted or top-dose-only effect; inactive = no such curve, though single readings can be large or run the other way.
# Assay: qHTS Assay for Rab9 Promoter Activators: Initial hit validation from the primary screen
# Conditions: Huh7 Rab9 promoter luciferase reporter, 24 h; series mostly up to 46.1 µM
# How it was run: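 Luciferase signal, read 10 min after Amplite reagent, reports Rab9 promoter activation. Compounds in DMSO were applied for 24 h at 37C to Rab9-luciferase Huh7 cells, pre-incubated 2 h in reduced-serum medium with 10% FBS.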
# Potency is read from the fitted curve at half-maximal effect.
row,Structure (SMILES),Potency
1,O=C(COc1ccccc1F)Nc1ccc(-c2nc3ccccc3s2)cc1,223 nM (active)
2,Cc1nc(-c2ccccn2)sc1C(=O)Nc1ccc(F)cc1F,9960 nM (active)
3,COc1ccc(-c2csc(Nc3ncccn3)n2)cc1C,281 nM (active)
4,C=CCOC(=O)N1CCN(c2cccc(C(F)(F)F)c2)CC1,inactive
5,Cc1nn(CCCC(=O)NCc2ccc(F)cc2)c(C)c1[N+](=O)[O-],inactive
6,O=C(C[N+]1(CC#Cc2ccccc2)CCCCC1)c1ccccc1,inactive
7,CC(Sc1ncnc2c1cnn2-c1ccccc1)C(=O)Nc1ccc(N2CCOCC2)cc1 (centres undefined),inactive
8,Cc1ccc(C)c(Nc2cc(C)nc3ncnn23)c1,inactive
9,COc1ccc(NC(=O)Nc2ccc(Cc3ccncc3)cc2)cc1OC,inactive
10,COc1ccc(NC(=O)CN(C)C(=O)c2ccc(=O)[nH]c2)cc1,inactive
11,COc1ccc(NC(=O)CCCN2C(=O)C(c3ccccc3)Oc3cccnc32)cc1OC (centres undefined),inactive
12,CCOC(=O)c1ccc(NC(=O)Oc2cc(C)c(Cl)cc2C(C)C)cc1,inactive
13,CCCCc1cc(=O)oc2cc(OCC(=O)N3CCOCC3)ccc12,inactive
14,O=C(CCCC(=O)N(CC(=O)NC1CCCCC1)c1cccc(F)c1)Nc1ccccn1,inactive
15,C=CCc1ccc(OCCOCCNCCOC)c(OC)c1,inactive
16,O=[N+]([O-])c1cnccc1Nc1ccc(F)cc1,inactive
17,N#C/C(=N\Nc1ccc(Cl)cc1)C(=N)N1CCCCC1,223 nM (active)

row,Structure (SMILES),Potency
1,CC1=C(C(=O)OC2CCCC(C)C2)C(c2ccccc2)NC(=O)N1 (centres undefined),inactive
2,CC(C)C(NC(=O)c1ccc([N+](=O)[O-])cc1Cl)C(=O)N1CCCC1 (centres undefined),inactive
3,CCc1cc2c(N=Nc3c(O)[nH]c4ccccc34)ncnc2s1,inactive
4,COc1cccc(CNC(=O)CN(c2cc(C)cc(C)c2)S(=O)(=O)c2c(C)noc2C)c1,inactive
5,COc1ccc(NC(=S)NNC(=O)c2cccs2)cc1,31500 nM (active)
6,COc1cccc(C(C(=O)NC2CCCC2)N(CCC(C)C)C(=O)CCC(=O)Nc2cc(C)on2)c1 (centres undefined),inactive
7,CCOC(=O)c1ccccc1NC(=O)CSc1nnc(Cc2cccn2C)n1-c1ccc(F)cc1,inactive
8,O=C(CSc1nnc(Cc2cc(=O)[nH]c(=O)[nH]2)n1-c1ccc(Cl)cc1)NC1CCCC1,inactive
9,O=C(/C=C/c1ccco1)NCC1OCCc2ccccc21 (centres undefined),inactive
10,CC(Sc1nnc(C(F)(F)F)n1C)C(=O)Nc1ccc(S(N)(=O)=O)cc1 (centres undefined),inactive
11,CCC(=O)NC(=S)Nc1ccc(N2CCOCC2)cc1,39700 nM (active)
12,CCOc1ccc(CNC(=O)C2CCCN(S(C)(=O)=O)C2)cc1OC (centres undefined),inactive
13,Cc1cccc(C)c1NC(=O)Nc1cccs1,inactive
14,COc1ccc(/C=C\c2onc(C)c2S(=O)(=O)N2CCC(C(=O)NCCC(C)C)CC2)cc1,inactive
15,CC(C)C1(CCNC(=O)c2cccs2)CCOC(C)(C)C1 (centres undefined),inactive
16,COc1cccc(NC(=O)CN2C(=O)CSc3ccc(S(=O)(=O)N4CCC(C)CC4)cc32)c1,inactive
17,CCOC(=O)CSc1nc2cc(C)ccc2cc1C#N,996 nM (active)
